TcdB inh: TcdB glycohydrolase inhibitors, primary screen, biochemical, single point, plate reader | Toxin B (Clostridioides difficile), P18177 | TcdB glycohydrolase enzymatic assay | inhibition, % at 9.99 µM | 350,000 compounds, 0.24% hits | AID 652162, 2013; in the data active = inhibition above about 10%
Y pestis TopoI: Yersinia pestis topoisomerase I inhibitors, primary screen, biochemical, cleavage product accumulation, plate reader, single point; DNA topoisomerase I (Yersinia pestis CO92); Y. pestis Topo-I cleavage product accumulation; activity, % at 10 µM; 360,000 compounds, 0.064% hits; AID 504884, 2011; in the data active = activity above about 50%, passing the limit was not always enough
GDH-TPI counter-1: GDH-TPI coupling enzyme inhibitors, primary screen, artefact control for M. tuberculosis FBA inhibitor project, biochemical, absorbance, full deck; GDH-TPI coupled enzyme counterscreen, NADH absorbance; inhibition, % at 4.8 µM; 360,000 compounds, 1.2% hits; AID 588335, 2011; in the data active = inhibition above about 30%
FBA Mtb inh: Mtb FBA enzyme inhibitors, primary screen, biochemical, fluorescence, strain H37Rv; Fructose-bisphosphate aldolase (Mycobacterium tuberculosis (strain ATCC 25618 / H37Rv)), …; purified M. tuberculosis FBA, fluorescence read-out; inhibition, % at 1 µM; 360,000 compounds, 2.3% hits; AID 588726, 2011
Target sequence (P9WQA3 whole entry, looked up): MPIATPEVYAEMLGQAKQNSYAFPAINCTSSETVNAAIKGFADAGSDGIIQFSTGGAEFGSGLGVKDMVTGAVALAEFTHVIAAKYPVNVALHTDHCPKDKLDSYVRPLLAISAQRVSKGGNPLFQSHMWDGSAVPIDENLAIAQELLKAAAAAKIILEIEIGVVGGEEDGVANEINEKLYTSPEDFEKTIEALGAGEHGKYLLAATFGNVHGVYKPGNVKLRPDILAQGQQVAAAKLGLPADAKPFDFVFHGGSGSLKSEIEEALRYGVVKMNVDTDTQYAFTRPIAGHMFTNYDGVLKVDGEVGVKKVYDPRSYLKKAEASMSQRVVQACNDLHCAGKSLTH
PrPC surface inh: inhibitors of human cell surface prion protein PrPC, primary screen, cell-based, TR-FRET. Major prion protein (Homo sapiens), P04156. TR-FRET read-out. inhibition, % at 13.8 µM. 370,000 compounds, 0.43% hits. AID 720596, 2013; in the data active = inhibition above about 24%
Mtb FBA confirm: M. tuberculosis aldolase blockers, biochemical, fluorescence, strain H37Rv, confirmation; shares compounds with FBA Mtb inh; purified M. tuberculosis FBA, fluorescence read-out; inhibition, % at 1 µM; 5,600 compounds, 78% hits; AID 651616, 2012
GDH-TPI counter-2: GDH-TPI coupling enzyme inhibitors, artefact control for M. tuberculosis FBA inhibitor project, biochemical, fluorescence, high throughput; shares compounds with FBA Mtb inh; inhibition, % at 1 µM; 5,600 compounds, 81% hits; GDH-TPI coupled enzyme counterscreen; in the data active = inhibition above about 10%
Numbers stand for hits; . = inactive; / = no result shown; + = active, no number. Hits are enriched below; roughly 3.2% of the tested compounds scored in any of these assays. Cut-off read from the data, not from the text of the source, unless noted: active = inhibition above about 27%; inactive = the rest.

SMILES | TcdB inh | Y pestis TopoI | GDH-TPI counter-1 | FBA Mtb inh | PrPC surface inh | Mtb FBA confirm | GDH-TPI counter-2
O=C(CN(c1ccccn1)S(=O)(=O)c1ccc(F)cc1)Nc1ccc(F)cc1F | . | . | . | 35 | . | 117 | 90
COc1ccc(S(=O)(=O)Nc2ccc3c(c2)C(=O)N([C@H](C)CO)C[C@H](C)[C@H](CN(C)S(=O)(=O)c2cn(C)cn2)OCCCC[C@H](C)O3)cc1 | . | / | / | / | / | / | /
Nc1nc2c(c(=O)[nH]1)CN(Cc1ccccc1)CC2 | . | . | . | 53 | . | 108 | 99
COCc1cc(C)nc(OCC(=O)N/N=C/c2ccccc2O)c1C#N | . | . | . | . | . | / | /
C[C@H]1CN([C@@H](C)CO)C(=O)c2cc(NS(=O)(=O)c3ccc(Cl)cc3)ccc2O[C@H]1CN(C)C(=O)Nc1cccc2ccccc12 | . | / | / | / | / | / | /
COc1ccccc1-c1noc(CCC(=O)Nc2cccc(C(F)(F)F)c2)n1 | / | . | . | . | . | / | /
C[C@H](CO)N1C[C@H](C)[C@H](CN(C)C(=O)Nc2cccc3ccccc23)Oc2ncc(C#CCC3CCCC3)cc2C1=O | . | / | / | / | / | / | /
CCC(=O)Nc1cccc(C2=NN(c3ccccc3)C(c3ccc(OC)cc3)C2)c1 (stereo unspecified) | . | . | . | 77.1 | . | 104.0 | 69.0
C[C@H]1CCCCO[C@@H](CN(C)Cc2ccc3c(c2)OCO3)[C@@H](C)CN([C@@H](C)CO)C(=O)c2cc(NC(=O)C3CCCCC3)ccc2O1 | . | / | / | / | / | / | /
O=C(Nc1ccc(C(F)(F)F)cc1)N[C@@H]1CC[C@@H](CC(=O)N2CCCCC2)O[C@H]1CO | . | / | / | / | / | / | /
c1ccc(Cn2c(-c3ccccc3)nc3nc4ccccc4nc32)cc1 | / | . | 43 | 56 | . | 161 | 132
Cc1cc(C)cc(NC(=S)Nc2cccc3ccccc23)c1 | . | . | . | 42 | . | 147 | 129
Nc1ccccc1-c1nc2ccccc2s1 | . | . | . | 51 | . | 197 | 147
CCOC(=O)N1CCN(C(=O)c2cn(CC(C)C)c(=O)c3c2c2ccccc2n3C)CC1 | / | . | . | 31 | . | 50 | 47
COc1ccc(NC(=O)N(C)C[C@@H]2Oc3ccc(NC(=O)Nc4ccc5c(c4)OCO5)cc3C(=O)N([C@@H](C)CO)C[C@@H]2C)cc1 | . | / | / | / | / | / | /
CCC(NC(=O)Cc1c(C)c2c(cc(C)c3c(C)c(C)oc32)oc1=O)C(=O)O (stereo unspecified) | . | . | . | 36.6 | . | 193.0 | 178.6
CCOc1ccc2cc(C(=O)NCc3ccccc3)c(=N)oc2c1 | . | . | . | 41 | . | 53 | 35
COc1ccc(NC(=O)C2(C)Cc3c(-c4ccc5c(c4)OCO5)ccnc3O2)cc1 (stereo unspecified) | . | . | . | 36 | . | + | +
O=C(CCN1C(=O)C2C3C=CC(C3)C2C1=O)NC1CCCCC1 (stereo unspecified) | . | . | . | . | . | / | /
NC(=O)c1nsc(C(=O)N(c2ccccc2)C(C(=O)NCc2ccc(F)cc2)c2ccc(O)cc2)c1N (stereo unspecified) | . | . | . | 37 | . | . | .
COc1ccccc1S(=O)(=O)N[C@H]1CC[C@@H](CCn2cc(C3CCCC3)nn2)O[C@@H]1CO | . | / | / | / | / | / | /
CCc1ccc(-n2nc3cc(C)c(N)cc3n2)cc1 | . | . | . | 56 | . | 63 | 69
Cc1cc(C)n(CCC(=O)N/N=C/c2ccccc2O)n1 | . | . | . | . | . | / | /
O=C(C[C@H]1CC[C@H]2[C@@H](COC[C@@H](O)CN2Cc2ccccc2)O1)NCCCN1CCOCC1 | . | / | / | / | / | / | /
COc1ccc2nc(-c3ccccc3)cc(C(=O)OCC(=O)N3CC(C)OC(C)C3)c2c1 (stereo unspecified) | . | . | . | 110.4 | . | 38.1 | 29.8
SMILES | TcdB inh | Y pestis TopoI | GDH-TPI counter-1 | FBA Mtb inh | PrPC surface inh | Mtb FBA confirm | GDH-TPI counter-2
CCc1ccc(C(=O)C[n+]2cccc3cc(OC)ccc32)cc1 | . | . | . | 40.5 | . | . | 19.6
CCCc1nc2ccc(N)cc2c(=O)n1Cc1ccccc1Cl | . | . | . | 27.9 | . | 105.3 | 83.2
COc1ccc(-c2[nH]ncc2CN(Cc2nccn2C)C(C)C)c(F)c1 | . | . | . | . | . | / | /
Cc1cc(S(=O)(=O)Nc2ccccc2C(=O)O)ccc1Cl | . | . | . | . | . | / | /
CS(=O)(=O)Nc1ccccc1C(=O)O | / | . | . | 28 | . | 117 | 104
CC1(c2ccc(Cl)cc2)NC(=O)N(CC(=O)NC2CCCCC2)C1=O (stereo unspecified) | . | . | . | . | . | / | /
Nc1c(-c2ccccc2)n[nH]c1-c1ccccc1 | / | . | . | 39.6 | . | 71.5 | 50.4
COC(=O)Nc1nncs1 | . | . | . | 49.5 | . | 145.2 | 129.9
C[C@@H]1CCCCO[C@@H](CN(C)S(=O)(=O)c2cn(C)cn2)[C@@H](C)CN([C@@H](C)CO)C(=O)c2cc(NC(=O)C3CCCCC3)ccc2O1 | . | / | / | / | / | / | /
CCOP(=O)(OCC)c1nc(-c2ccc(Cl)cc2)oc1NCc1ccccc1 | . | . | . | 79 | . | 80 | 102
C[C@@H]1CN([C@@H](C)CO)C(=O)c2cc(NC(=O)Cn3cnnn3)ccc2O[C@H]1CN(C)C(=O)Nc1ccc(F)cc1 | . | / | / | / | / | / | /
C(=N\N1CCN(Cc2ccccc2)CC1)/c1ccc(-c2ccccc2)cc1 | . | . | . | . | . | / | /
CNC[C@H]1Oc2c(NC(=O)NC(C)C)cccc2C(=O)N([C@H](C)CO)C[C@H]1C | . | / | / | / | / | / | /
COc1ccc(-c2cc3cc(OC)c(OC)cc3c(C)n2)cc1 | . | . | . | 47 | . | 73 | 55
O=C(Nc1ccccc1F)N1CC(=O)N2[C@@H](CO)[C@@H](c3ccc(-c4cccnc4)cc3)[C@@H]2C1 | . | / | / | / | / | / | /
Cc1ccc(S(=O)(=O)N(C)C[C@@H]2Oc3c(NC(=O)c4ccncc4)cccc3C(=O)N([C@@H](C)CO)C[C@H]2C)cc1 | . | / | / | / | / | / | /
Cc1cc(/C=C(/C#N)C(=O)O)c(C)n1CCC(C)C | . | . | . | . | . | / | /

Compound activity as filed in PubChem.
